Assay [1] deals with Bile acid receptor (Homo sapiens) (UniProt Q96RI1). The experiment in a line: ATG_FXR_TRANS: Attagene TRANS-FACTORIAL HepG2 Assay for Farnesoid X Receptor (FXR) (AID 2282979).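 Also: hits raise reporter mRNA above DMSO so AC50 marks FXR activation.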 Conditions: HepG2 Attagene TRANS FXR-GAL4 reporter transcription. Put shortly:
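Chimeric FXR-GAL4 activity in transiently transfected human HepG2 liver cells is scored as induction of reporter mRNA after 24 h of dosing. Detection uses RT-PCR with fluorescent labelling and capillary electrophoresis, with DMSO serving as baseline.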

Assay [2] deals with Oxysterols receptor LXR-alpha (Homo sapiens) (UniProt Q13133). The experiment in a line: ATG_LXRa_TRANS: Attagene TRANS-FACTORIAL HepG2 Assay for human Liver X Receptor alpha (LXRa) (AID 2282980). Conditions: HepG2 Attagene TRANS reporter, LXRa transactivation. The procedure, abridged:
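Transient HepG2 transfectants, 24 h dosing, RT-PCR/CE mRNA reporter quantitation; gain-of-signal vs DMSO.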

In assay [3] the target is Oxysterols receptor LXR-beta (Homo sapiens) (UniProt P55055). Briefly: ATG_LXRb_TRANS: Attagene TRANS-FACTORIAL HepG2 Assay for human Liver X Receptor beta (LXRb) (AID 2282981). The conditions noted are these: HepG2 Attagene TRANS GAL4-LXRb reporter, mRNA. The procedure, abridged:
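Gain-of-signal mRNA reporter endpoint, DMSO as negative control. Transiently transfected HepG2 cells carrying the NR-Gal4 chimera and GAL4-UAS reporter units were treated 24 h; transcripts quantified by RT-PCR and capillary electrophoresis fluorescence.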

Assay [4] can be described thus: ATG_M_06_TRANS: Attagene TRANS-FACTORIAL HepG2 Assay for M06 Transcription Factor (Internal Marker) (AID 2282983). Conditions: HepG2 Attagene TRANS M06 internal marker reporter. The procedure, abridged: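 Measured by capillary electrophoresis of fluorescently labelled RT-PCR products, this endpoint reflects reporter mRNA in HepG2 cells harbouring exogenous NR-GAL4 reporter constructs after 24 h exposure, with DMSO as baseline.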

Assay [5] in a line: ATG_M_32_TRANS: Attagene TRANS-FACTORIAL HepG2 Assay for M32 Transcription Factor (Internal Marker) (AID 2282984).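 Also: transcript level of a background control reporter unit measured by RT-PCR and capillary electrophoresis.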 Conditions: HepG2 Attagene TRANS M32 internal marker reporter. Put shortly:
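Capillary electrophoresis of 6-FAM-labelled reporter fragments gives the signal; data fitted for gain over DMSO negative control. Source: HepG2 cells bearing transient multiple reporter transcription units, 24 h exposure.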

Assay [6] addresses Transcriptional activator Myb (Homo sapiens) (UniProt P10242). The experiment in a line: ATG_Myb_CIS: Attagene CIS-FACTORIAL HepG2 Assay for human Myeloblastosis (Myb) Proto-Oncogene Transcription Factor (AID 2282986; active = hit-call score of the fitted dose curve at least 0.9, where 1 is the maximum; inactive = score below 0.9). The conditions noted are these: HepG2 Attagene CIS-FACTORIAL Myb reporter transcription; actives raise or lower the signal. The procedure, abridged: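 HepG2, transient MRTU transfection (cis-element promoters, endogenous TF activity), 24 h compound exposure. Readout: reporter mRNA via RT-PCR, 6-FAM labeling, HpaI digest, capillary electrophoresis. Gain/loss fit vs DMSO.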

For assay [7], the target named is Nuclear respiratory factor 1 (Homo sapiens) (UniProt Q16656). Briefly: ATG_NRF1_CIS: Attagene CIS-FACTORIAL HepG2 Assay for human Nuclear Respiratory Factor 1 (NRF1) Orphan Gene (AID 2282987; active = hit-call score of the fitted dose curve at least 0.9, where 1 is the maximum; inactive = score below 0.9). The conditions noted are these: HepG2 NRF1 cis-element reporter, Attagene multiplex; actives raise or lower the signal. The procedure, abridged:
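Endogenous NRF1-driven reporter transcription measured in transiently transfected human HepG2 liver cells. Readout: reporter mRNA by RT-PCR and capillary electrophoresis with fluorescence detection, 24 h post-dosing. Gain or loss of signal fitted relative to DMSO baseline.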

Assay [8] in a line: ATG_NFI_CIS: Attagene CIS-FACTORIAL HepG2 Assay for human Nuclear Factor I (NFI) (AID 2282989; active = hit-call score of the fitted dose curve at least 0.9, where 1 is the maximum; inactive = score below 0.9). The conditions noted are these: HepG2 cis-regulatory reporter, NFI response element transcription; actives raise or lower the signal. The procedure, abridged:
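HepG2 cells transiently transfected with cis-element-driven multiplexed reporter transcription units, dosed for 24 h. Reporter mRNA quantified by RT-PCR, fluorescent labelling, HpaI digestion and capillary electrophoresis; bidirectional fit versus DMSO baseline.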

The target of assay [9] is Hepatocyte nuclear factor 4-alpha (Homo sapiens) (UniProt P41235). Briefly: ATG_HNF4a_TRANS: Attagene TRANS-FACTORIAL HepG2 Assay for human Hepatocyte Nuclear Factor 4 alpha (HNF4a) (AID 2282982). The conditions noted are these: HepG2 HNF4a transactivation reporter, mRNA readout. The procedure, abridged:
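Gain-of-signal mRNA induction, relative to DMSO vehicle, was read after 24 h compound treatment of HepG2 cells bearing transfected GAL4-UAS reporters. Detection used RT-PCR, 6-FAM primer extension and capillary electrophoresis.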

For assay [10], the target named is Nuclear receptor subfamily 4 group A member 2 (Homo sapiens) (UniProt P43354). The experiment in a line: ATG_NURR1_TRANS: Attagene TRANS-FACTORIAL HepG2 Assay for human Nuclear Receptor Related Protein 1 (NURR1) (AID 2282985). The conditions noted are these: HepG2 Attagene TRANS reporter, mRNA readout. The procedure, abridged: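 HepG2 / transient MRTU transfection / 24 h compound exposure / RT-PCR + CE fluorescence of reporter mRNA / gain-of-signal vs DMSO.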

Inconclusive results are not listed. Active and inactive are the calls of the source. The calls were made as follows, unless noted: active = hit-call score of the fitted dose curve at least 0.9, where 1 is the maximum; inconclusive = response in the unintended direction; inactive = score below 0.9.

Chain of Hepatocyte nuclear factor 4-alpha (Homo sapiens) (P41235 whole entry, looked up, the tested form may be a part): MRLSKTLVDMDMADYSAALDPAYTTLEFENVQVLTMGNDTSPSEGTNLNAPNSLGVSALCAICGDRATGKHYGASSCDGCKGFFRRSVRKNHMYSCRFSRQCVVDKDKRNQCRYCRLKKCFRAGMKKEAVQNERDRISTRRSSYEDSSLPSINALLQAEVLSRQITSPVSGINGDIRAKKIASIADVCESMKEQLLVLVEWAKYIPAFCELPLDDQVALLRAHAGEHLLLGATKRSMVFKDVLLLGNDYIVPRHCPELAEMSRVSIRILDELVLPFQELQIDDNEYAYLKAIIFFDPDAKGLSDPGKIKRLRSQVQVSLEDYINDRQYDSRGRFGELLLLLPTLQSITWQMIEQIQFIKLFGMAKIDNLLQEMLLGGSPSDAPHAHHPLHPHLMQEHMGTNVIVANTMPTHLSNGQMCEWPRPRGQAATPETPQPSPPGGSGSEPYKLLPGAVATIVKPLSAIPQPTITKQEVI
Chain of Transcriptional activator Myb (Homo sapiens) (P10242 whole entry, looked up): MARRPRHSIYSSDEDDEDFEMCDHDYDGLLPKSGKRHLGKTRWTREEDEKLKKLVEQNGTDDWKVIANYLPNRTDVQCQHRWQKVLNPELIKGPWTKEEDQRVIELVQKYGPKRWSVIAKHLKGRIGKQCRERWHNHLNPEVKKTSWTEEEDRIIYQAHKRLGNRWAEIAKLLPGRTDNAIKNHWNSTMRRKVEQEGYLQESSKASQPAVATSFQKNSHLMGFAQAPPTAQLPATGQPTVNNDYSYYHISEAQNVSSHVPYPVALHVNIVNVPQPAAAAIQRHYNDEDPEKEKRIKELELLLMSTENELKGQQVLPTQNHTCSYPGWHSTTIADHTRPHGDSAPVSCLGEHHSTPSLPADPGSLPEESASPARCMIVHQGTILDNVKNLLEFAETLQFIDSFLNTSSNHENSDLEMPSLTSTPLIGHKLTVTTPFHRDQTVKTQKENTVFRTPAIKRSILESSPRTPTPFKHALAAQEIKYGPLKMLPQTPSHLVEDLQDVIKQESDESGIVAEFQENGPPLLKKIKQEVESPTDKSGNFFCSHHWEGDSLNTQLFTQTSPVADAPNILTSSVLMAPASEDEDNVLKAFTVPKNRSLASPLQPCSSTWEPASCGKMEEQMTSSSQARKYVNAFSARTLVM
Chain of Oxysterols receptor LXR-beta (Homo sapiens) (P55055 whole entry, looked up, the tested form may be a part): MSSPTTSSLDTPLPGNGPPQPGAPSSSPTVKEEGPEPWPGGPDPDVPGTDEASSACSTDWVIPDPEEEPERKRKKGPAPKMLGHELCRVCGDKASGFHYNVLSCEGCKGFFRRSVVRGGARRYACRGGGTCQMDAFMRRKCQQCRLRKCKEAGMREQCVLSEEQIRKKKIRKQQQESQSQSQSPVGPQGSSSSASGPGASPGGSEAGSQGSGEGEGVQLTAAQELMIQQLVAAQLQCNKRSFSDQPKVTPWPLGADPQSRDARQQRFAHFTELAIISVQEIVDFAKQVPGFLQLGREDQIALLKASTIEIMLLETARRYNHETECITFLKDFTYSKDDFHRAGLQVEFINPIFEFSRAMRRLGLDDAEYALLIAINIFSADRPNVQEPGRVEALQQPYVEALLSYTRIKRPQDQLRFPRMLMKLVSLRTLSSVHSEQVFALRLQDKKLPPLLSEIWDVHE
Chain of Oxysterols receptor LXR-alpha (Homo sapiens) (Q13133 whole entry, looked up): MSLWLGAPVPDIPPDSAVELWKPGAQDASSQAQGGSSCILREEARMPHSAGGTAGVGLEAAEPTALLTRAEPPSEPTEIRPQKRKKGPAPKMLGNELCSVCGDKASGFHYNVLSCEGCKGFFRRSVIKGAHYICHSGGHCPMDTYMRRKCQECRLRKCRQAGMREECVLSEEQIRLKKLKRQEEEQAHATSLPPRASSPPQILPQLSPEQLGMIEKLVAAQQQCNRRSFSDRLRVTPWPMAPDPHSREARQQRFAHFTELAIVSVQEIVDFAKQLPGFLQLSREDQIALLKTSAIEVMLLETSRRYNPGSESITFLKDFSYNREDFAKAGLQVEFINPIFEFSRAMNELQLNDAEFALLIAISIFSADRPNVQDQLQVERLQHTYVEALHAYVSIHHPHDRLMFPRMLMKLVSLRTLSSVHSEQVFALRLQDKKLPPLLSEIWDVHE
Chain of Nuclear receptor subfamily 4 group A member 2 (Homo sapiens) (P43354 whole entry, looked up): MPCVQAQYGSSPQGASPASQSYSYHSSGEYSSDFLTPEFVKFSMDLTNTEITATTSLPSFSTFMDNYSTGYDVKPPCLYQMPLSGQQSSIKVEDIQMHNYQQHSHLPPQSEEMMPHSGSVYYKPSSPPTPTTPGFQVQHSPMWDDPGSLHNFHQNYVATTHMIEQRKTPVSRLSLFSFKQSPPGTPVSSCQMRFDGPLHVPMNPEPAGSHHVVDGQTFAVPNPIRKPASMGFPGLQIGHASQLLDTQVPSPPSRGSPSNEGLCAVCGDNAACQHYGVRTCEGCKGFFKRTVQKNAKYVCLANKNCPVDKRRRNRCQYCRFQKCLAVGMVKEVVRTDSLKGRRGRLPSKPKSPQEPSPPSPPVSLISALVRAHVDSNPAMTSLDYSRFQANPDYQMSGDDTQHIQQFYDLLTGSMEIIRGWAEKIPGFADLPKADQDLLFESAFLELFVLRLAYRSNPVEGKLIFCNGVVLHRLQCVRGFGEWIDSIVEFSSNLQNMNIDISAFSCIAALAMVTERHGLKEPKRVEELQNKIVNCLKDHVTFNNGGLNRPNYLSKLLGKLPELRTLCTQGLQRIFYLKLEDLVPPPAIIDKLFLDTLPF
Chain of Nuclear respiratory factor 1 (Homo sapiens) (Q16656 whole entry, looked up): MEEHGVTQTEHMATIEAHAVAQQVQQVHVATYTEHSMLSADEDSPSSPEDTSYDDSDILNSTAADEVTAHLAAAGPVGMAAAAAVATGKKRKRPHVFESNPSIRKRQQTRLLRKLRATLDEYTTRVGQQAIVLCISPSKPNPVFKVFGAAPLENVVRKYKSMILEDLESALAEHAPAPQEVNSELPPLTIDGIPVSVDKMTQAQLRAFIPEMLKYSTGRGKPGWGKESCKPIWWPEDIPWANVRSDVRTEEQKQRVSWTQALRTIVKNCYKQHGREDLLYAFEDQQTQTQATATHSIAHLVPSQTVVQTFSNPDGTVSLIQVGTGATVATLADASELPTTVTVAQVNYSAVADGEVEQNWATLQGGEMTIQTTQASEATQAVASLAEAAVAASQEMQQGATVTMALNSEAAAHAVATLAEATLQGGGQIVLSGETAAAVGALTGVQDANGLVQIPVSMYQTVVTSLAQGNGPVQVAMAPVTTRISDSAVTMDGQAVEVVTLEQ
Chain of Bile acid receptor (Homo sapiens) (Q96RI1 whole entry, looked up, the tested form may be a part): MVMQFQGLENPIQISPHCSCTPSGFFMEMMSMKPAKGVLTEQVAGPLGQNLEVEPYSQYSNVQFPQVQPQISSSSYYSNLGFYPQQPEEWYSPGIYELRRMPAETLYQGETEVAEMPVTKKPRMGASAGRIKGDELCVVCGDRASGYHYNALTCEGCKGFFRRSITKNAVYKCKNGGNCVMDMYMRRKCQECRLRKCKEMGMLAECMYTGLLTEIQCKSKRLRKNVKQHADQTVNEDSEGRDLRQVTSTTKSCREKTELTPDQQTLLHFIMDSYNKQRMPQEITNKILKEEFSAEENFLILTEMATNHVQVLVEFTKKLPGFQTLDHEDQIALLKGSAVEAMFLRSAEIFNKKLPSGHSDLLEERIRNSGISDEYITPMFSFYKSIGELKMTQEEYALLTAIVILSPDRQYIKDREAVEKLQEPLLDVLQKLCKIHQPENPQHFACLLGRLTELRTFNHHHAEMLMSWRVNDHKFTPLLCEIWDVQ

Turning to `O=C(Nc1ccc([N+](=O)[O-])cc1)Nc1ccc([N+](=O)[O-])cc1` (tested in a mixture with another compound), the result in assay [1], in assay [2], in [3], in assay [4], in assay [5] and in assay [6] was inactive. Also, the compound was called inactive in [7] and in assay [8].
As for `OCc1cccc(Oc2ccccc2)c1`, the compound was called inactive in assay [1], in assay [2], in assay [3], in [9], in assay [4] and in assay [5]. The compound was classed as inactive in [6], in assay [7] and in [8].
Turning to `CC(C)C[C@H](NC(=O)OCC1c2ccccc2-c2ccccc21)C(=O)O`, the compound was called inactive in [1], in assay [2], in [3], in assay [9], in [4] and in assay [6]. In addition, the call in assay [7] and in assay [8] was inactive.
In the case of `CCCCCCC(C)Nc1ccc(Nc2ccccc2)cc1` (stereo not drawn), the call in assay [1], in [2], in assay [3], in assay [4], in [6] and in assay [7] was inactive. In [8], the compound was called inactive. In assay [10], the AC50 – broadly, the concentration at which the activity in the assay is half-maximal – is 39.5 µM (active).
Take `CCCCC(CC)COC(=O)c1ccc(O)cc1` (stereo not drawn): the outcome in assay [1], in [2], in assay [3], in assay [9], in assay [4] and in assay [5] was inactive. Further, the compound was called inactive in [10], in assay [6], in assay [7] and in assay [8].
On to `O=[N+]([O-])c1ccc(O)cc1C(F)(F)F`, for which the compound was classed as inactive in assay [1], in assay [2], in assay [3], in assay [9], in [4] and in [5]. The result in [10] and in assay [6] was inactive. Moreover, the AC50 in assay [8] was 69.4 µM (active).
For `Nc1ccc2cc(S(=O)(=O)O)cc(O)c2c1N=Nc1ccccc1C(F)(F)F`, the compound was called inactive in assay [1], in [2], in assay [3], in assay [9], in assay [5] and in assay [10]. Further, the compound was called inactive in [6], in [7] and in assay [8].
`CC(C)(C)OC(=O)c1ccc(O)cc1`: the result in [1], in [2], in [3], in [9], in assay [4] and in [10] was inactive. Moreover, the outcome in [6], in [7] and in assay [8] was inactive.
In the case of `Cc1ccc(S(=O)(=O)Oc2ccc(N=Nc3ccc(-c4ccc(N=Nc5c(O)ccc6cc(S(=O)(=O)O)cc(S(=O)(=O)O)c56)c(C)c4)cc3C)cc2)cc1`, the call in [1], in assay [2], in [3], in [5], in assay [10] and in assay [6] was inactive. The compound was called inactive in assay [8].
Regarding `COC(=O)c1ccc(OC)cc1`, the call in [1], in [2], in assay [3], in assay [9], in [4] and in [5] was inactive. Also, the outcome in [6], in assay [7] and in assay [8] was inactive.
As for `CN(C)CCOc1ccc(/C(=C(/CCCl)c2ccccc2)c2ccccc2)cc1`, the compound was classed as inactive in assay [1], in [2], in assay [3], in assay [5], in [10] and in assay [6]. For the same compound, the result in assay [7] and in assay [8] was inactive.
`CCc1cc(Cc2cc(CC)cc(C(C)(C)C)c2O)c(O)c(C(C)(C)C)c1`: the result in assay [1], in [2], in [3], in [9], in [4] and in [6] was inactive. Moreover, the compound was classed as inactive in assay [7]. Also, the concentration at half-maximal activity (AC50) in assay [8] was 13.5 µM (active).
As for `O=C(Nc1ccc2c(c1)Cc1ccccc1-2)C(F)(F)F`, the outcome in assay [1], in assay [2], in assay [3], in [9], in assay [4] and in [5] was inactive. Moreover, the call in assay [10], in [6], in [7] and in assay [8] was inactive.
In the case of `CCCCCCCCCCCC(=O)OC[C@@H](O)[C@H]1OC[C@H](O)[C@H]1O`, the compound was called inactive in assay [1], in [2], in assay [3], in assay [9], in assay [4] and in assay [5]. The outcome in [6], in assay [7] and in assay [8] was inactive.
With `CC1(C)O[C@@H]2C[C@H]3[C@@H]4CCC5=CC(=O)C=C[C@]5(C)[C@@]4(F)[C@@H](O)C[C@]3(C)[C@]2(C(=O)CO)O1`, the call in assay [1], in assay [2], in assay [3], in assay [5], in assay [10] and in assay [6] was inactive. For the same compound, the compound was called inactive in [7] and in [8].
Turning to `CC(=O)O[C@@H]1C[C@@H]2CC[C@@]1(C)C2(C)C`, the call in assay [1], in [2], in assay [3], in assay [9], in assay [5] and in [6] was inactive. Also, the call in assay [7] and in [8] was inactive.
In the case of `O=C(O)COCC(=O)O`, the compound was called inactive in assay [1], in assay [2], in assay [3], in [9], in [4] and in [6]. For the same compound, the result in [7] and in assay [8] was inactive.
For `CCOC(=O)[C@@H](C)Oc1ccc(Oc2nc3ccc(Cl)cc3o2)cc1`, the outcome in assay [1], in assay [2], in [3], in [4], in assay [5] and in assay [10] was inactive. The result in assay [6], in assay [7] and in assay [8] was inactive.
As to `CSc1c(Cl)c(Cl)c(Cl)c(Cl)c1Cl`, the call in [1], in assay [2], in assay [3], in assay [4], in [5] and in assay [6] was inactive. The AC50 is 26.9 µM (active) in assay [10], 169 µM (active) in assay [7] and 154 µM (active) in [8].
On to `CCCCCCCCSCCO`, for which the result in [1], in assay [2], in assay [3], in assay [4], in assay [5] and in [6] was inactive. The compound was classed as inactive in assay [7] and in assay [8].
Take `CC(C)(C)C1=CC(=O)C(C(C)(C)C)=CC1=O`: the compound was classed as inactive in assay [1], in [2], in assay [3], in assay [4], in [6] and in assay [7]. In assay [8], the result was inactive. Further, in assay [10], the AC50 is 74 µM (active).
On to `Cc1cc(S(=O)(=O)O)ccc1N=Nc1c(O)ccc2ccccc12`, for which the result in assay [1], in [2], in [3], in assay [9], in [10] and in [6] was inactive. The result in assay [7] and in assay [8] was inactive.
Turning to `CC/C=C\CC/C=C/CO`, the compound was called inactive in assay [1], in assay [2], in [3], in [4], in assay [5] and in [10]. For the same compound, the compound was called inactive in assay [6], in [7] and in [8].
As for `COC(C)(C)CC(C)=O`, the call in assay [1], in [2], in assay [3], in assay [9], in assay [4] and in assay [5] was inactive. Further, the call in assay [10], in assay [6], in [7] and in [8] was inactive.
Turning to `OCCOCCN1CCN(C2=Nc3ccccc3Sc3ccccc32)CC1`, the outcome in assay [1], in [2], in assay [3], in assay [4], in assay [5] and in [10] was inactive. Moreover, the compound was called inactive in assay [6], in assay [7] and in assay [8].
Consider `CC(C)CC(C)CC(O)CC(C)C` (stereo not drawn), for which the result in assay [1], in assay [2], in [3], in assay [5], in assay [10] and in assay [6] was inactive. Besides, the outcome in assay [7] and in assay [8] was inactive.
